# Measured values published in the supplement of paper PMC10037445.
# Over roughly 2,900 compounds, “NF-kB SEAP reporter activity, fold change vs agonist alone” has its median near 0.99; the highest 2% begin near 2.6. The list comes from a sample in which the highest values are over-represented; it also holds similar structures and randomly drawn compounds.
# How the values were obtained:
# RAW-Dual [1] = experiment: NF-kB SEAP reporter activity, fold change vs agonist alone; cytotoxicity flag (confluency mask): not cytotoxic; higher = enhanced NF-kB activity
# How it was run: (§1)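 Reporter activity is given as fold change relative to agonist-alone wells. To measure it, 50 nL of library stock was pin-tooled onto RAW-Dual macrophages (50,000 cells/well, DMEM, 384-well plates), a PRR agonist followed 1 h later, and cells stayed at 37 °C, 5% CO2. Twenty hours on, supernatant was assayed for IRF (QuantiLuc luminescence) and NF-κB (QuantiBlue, 620 nm absorbance), and wells under 70% of agonist-control IncuCyte confluency in both mask sets were marked cytotoxic.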
# RAW-Dual [2] = experiment: NF-kB SEAP reporter activity, fold change vs agonist alone; higher = enhanced NF-kB activity; conditions: cytotoxicity flag (confluency mask): not cytotoxic
# How it was run: as §1
# [3] = agonist: ODN 1826 (TLR9) 0.5 ug/mL
# [4] = agonist: Pam2CSK4 (TLR2/6) 0.1 ug/mL
# [5] = agonist: Pam3CSK4 (TLR2/1) 0.1 ug/mL
# [6] = library stock concentration (final ~1000-fold dilution): 10 mM, agonist: Imiquimod (TLR7) […]
# [7] = library stock concentration (final ~1000-fold dilution): 10 mM, agonist: MPLA (TLR4) […]
smiles,measurement,setting,value
CCC(C)C(NC(=O)C(CCCCN)NC(=O)C(CCC(=O)O)NN)C(=O)NC(CCC(N)=O)C(=O)NC(C)C(=O)NC(CCCCN)C(=O)N1CCCC1C(=O)NC(C)C(=O)C(=O)C(CC(C)C)NC(=O)C(CCC(N)=O)NC(=O)C(NC(=O)C(NC(=O)C(CCCNC(=N)N)NC(=O)C(Cc1ccccc1)NC(=O)C(CCCCNNC(Cc1ccccc1)C(=O)NC(CO)C(=O)NC(CCC(=O)O)C(=O)NC(CO)C(=O)NC(C(=O)NC(CC(N)=O)C(=O)NC(C=O)CO)C(C)O)NC(=O)C(Cc1ccccc1)NC(=O)C(CO)NC(=O)C(CCC(=O)O)NC(=O)C(CO)NC(=O)C(NC(=O)C(CC(N)=O)NC(=O)C(N)CO)C(C)O)C(C)C)C(C)O (configuration not stated) (library stock concentration (final ~1000-fold dilution): 10 mM water),NF-kB SEAP reporter activity,RAW-Dual [1]; agonist: LPS (TLR4) 0.1 ug/mL,1.1
same,NF-kB SEAP reporter activity,RAW-Dual [1]; [3],1.16
same,NF-kB SEAP reporter activity,RAW-Dual [1]; [4],1.13
same,NF-kB SEAP reporter activity,RAW-Dual [1]; [5],1.74
CCC(C)C(NC(=O)C(CCCCN)NC(=O)C(CCC(=O)O)NN)C(=O)NC(CCC(N)=O)C(=O)NC(C)C(=O)NC(CCCCN)C(=O)N1CCCC1C(=O)NC(C)C(=O)C(=O)C(CC(C)C)NC(=O)C(CCC(N)=O)NC(=O)C(NC(=O)C(NC(=O)C(CCCNC(=N)N)NC(=O)C(Cc1ccccc1)NC(=O)C(CCCCNNC(Cc1ccccc1)C(=O)NC(CO)C(=O)NC(CCC(=O)O)C(=O)NC(CO)C(=O)NC(C(=O)NC(CC(N)=O)C(=O)NC(C=O)CO)C(C)O)NC(=O)C(Cc1ccccc1)NC(=O)C(CO)NC(=O)C(CCC(=O)O)NC(=O)C(CO)NC(=O)C(NC(=O)C(CC(N)=O)NC(=O)C(N)CO)C(C)O)C(C)C)C(C)O (configuration not stated),NF-kB SEAP reporter activity,"RAW-Dual [2]; library stock concentration (final ~1000-fold dilution): 10 mM water, agonist: Imiquimod (TLR7) […]",0.927
same,NF-kB SEAP reporter activity,"RAW-Dual [2]; library stock concentration (final ~1000-fold dilution): 10 mM water, agonist: MPLA (TLR4) […]",1.03
O=c1cc(-c2ccc(O)cc2)oc2c(C3OC(CO)C(O)C(O)C3O)c(O)cc(O)c12 (configuration not stated),NF-kB SEAP reporter activity,RAW-Dual [2]; [6],0.887
same,NF-kB SEAP reporter activity,RAW-Dual [2]; [7],0.994
O=c1cc(-c2ccc(O)cc2)oc2c(C3OC(CO)C(O)C(O)C3O)c(O)cc(O)c12 (configuration not stated) (library stock concentration (final ~1000-fold dilution): 10 mM),NF-kB SEAP reporter activity,RAW-Dual [1]; agonist: LPS (TLR4) 0.1 ug/mL,0.978
same,NF-kB SEAP reporter activity,RAW-Dual [1]; [3],0.919
same,NF-kB SEAP reporter activity,RAW-Dual [1]; [4],1
same,NF-kB SEAP reporter activity,RAW-Dual [1]; [5],1.31
N#Cc1cc(N2CCC(C(=O)N3N=CCC3c3cc(F)cc(F)c3)CC2)ncn1 (configuration not stated),NF-kB SEAP reporter activity,RAW-Dual [2]; [6],1.09
same,NF-kB SEAP reporter activity,RAW-Dual [2]; [7],1.26
N#Cc1cc(N2CCC(C(=O)N3N=CCC3c3cc(F)cc(F)c3)CC2)ncn1 (configuration not stated) (library stock concentration (final ~1000-fold dilution): 10 mM),NF-kB SEAP reporter activity,RAW-Dual [1]; agonist: LPS (TLR4) 0.1 ug/mL,1.25
same,NF-kB SEAP reporter activity,RAW-Dual [1]; [3],1.05
same,NF-kB SEAP reporter activity,RAW-Dual [1]; [4],0.796
same,NF-kB SEAP reporter activity,RAW-Dual [1]; [5],0.84
Cn1cc(-c2[nH]c3cc(NC(=O)C(N)C4CCCCC4)cc4c3c2C=NNC4=O)cn1 (configuration not stated),NF-kB SEAP reporter activity,RAW-Dual [2]; [6],2.17
same,NF-kB SEAP reporter activity,RAW-Dual [2]; [7],2.16
Cn1cc(-c2[nH]c3cc(NC(=O)C(N)C4CCCCC4)cc4c3c2C=NNC4=O)cn1 (configuration not stated) (library stock concentration (final ~1000-fold dilution): 10 mM),NF-kB SEAP reporter activity,RAW-Dual [1]; agonist: LPS (TLR4) 0.1 ug/mL,3.51
same,NF-kB SEAP reporter activity,RAW-Dual [1]; [3],2.74
same,NF-kB SEAP reporter activity,RAW-Dual [1]; [4],1.6
same,NF-kB SEAP reporter activity,RAW-Dual [1]; [5],1.8
CC(C)C(NC(=O)C(CC(=O)O)NC(=O)C(CCCCN)NC(=O)C(N)CCCNC(=N)N)C(=O)NC(Cc1ccc(O)cc1)C(=O)O (configuration not stated) (library stock concentration (final ~1000-fold dilution): 10 mM),NF-kB SEAP reporter activity,RAW-Dual [1]; agonist: LPS (TLR4) 0.1 ug/mL,1.27
same,NF-kB SEAP reporter activity,RAW-Dual [1]; [3],1.1
same,NF-kB SEAP reporter activity,RAW-Dual [1]; [4],1.19
same,NF-kB SEAP reporter activity,RAW-Dual [1]; [5],1.17
CC(C)C(NC(=O)C(CC(=O)O)NC(=O)C(CCCCN)NC(=O)C(N)CCCNC(=N)N)C(=O)NC(Cc1ccc(O)cc1)C(=O)O (configuration not stated),NF-kB SEAP reporter activity,RAW-Dual [2]; [6],1.14
same,NF-kB SEAP reporter activity,RAW-Dual [2]; [7],0.967
CNC(=O)C(NC(=O)C(CC(C)C)C(O)C(=O)NO)C(C)(C)C (configuration not stated) (library stock concentration (final ~1000-fold dilution): 10 mM),NF-kB SEAP reporter activity,RAW-Dual [1]; agonist: LPS (TLR4) 0.1 ug/mL,1.09
same,NF-kB SEAP reporter activity,RAW-Dual [1]; [3],1.01
same,NF-kB SEAP reporter activity,RAW-Dual [1]; [4],1.04
same,NF-kB SEAP reporter activity,RAW-Dual [1]; [5],1.01
O=C(Nc1cc(C(F)(F)F)ccc1N1CCN(Cc2ccccn2)CC1)c1ccc(-c2ccncc2)o1,NF-kB SEAP reporter activity,RAW-Dual [2]; [6],0.609
same,NF-kB SEAP reporter activity,RAW-Dual [2]; [7],1.03
COc1cc(-c2cc(-c3ccc(Cl)cc3)nc(=O)[nH]2)ccc1O,NF-kB SEAP reporter activity,RAW-Dual [2]; [6],1.09
same,NF-kB SEAP reporter activity,RAW-Dual [2]; [7],1.15
Oc1c(F)cc(-c2cnccc2-c2ccc(N3CCOCC3)cc2)cc1F,NF-kB SEAP reporter activity,RAW-Dual [2]; [6],1.08
same,NF-kB SEAP reporter activity,RAW-Dual [2]; [7],0.911
Oc1c(F)cc(-c2cnccc2-c2ccc(N3CCOCC3)cc2)cc1F (library stock concentration (final ~1000-fold dilution): 10 mM),NF-kB SEAP reporter activity,RAW-Dual [1]; agonist: LPS (TLR4) 0.1 ug/mL,1.12
same,NF-kB SEAP reporter activity,RAW-Dual [1]; [3],0.913
same,NF-kB SEAP reporter activity,RAW-Dual [1]; [4],0.947
same,NF-kB SEAP reporter activity,RAW-Dual [1]; [5],0.73
CNC(=O)C(NC(=O)C(CC(C)C)C(O)C(=O)NO)C(C)(C)C (configuration not stated),NF-kB SEAP reporter activity,RAW-Dual [2]; [6],1.08
same,NF-kB SEAP reporter activity,RAW-Dual [2]; [7],1.38
CC(C)CCN1c2nc(Nc3cc(F)c(O)c(F)c3)ncc2N(C)C(=O)C1C (configuration not stated) (library stock concentration (final ~1000-fold dilution): 10 mM),NF-kB SEAP reporter activity,RAW-Dual [1]; agonist: LPS (TLR4) 0.1 ug/mL,4.3
same,NF-kB SEAP reporter activity,RAW-Dual [1]; [3],2.63
same,NF-kB SEAP reporter activity,RAW-Dual [1]; [4],1.02
same,NF-kB SEAP reporter activity,RAW-Dual [1]; [5],2.05
COc1cc(-c2cc(-c3ccc(Cl)cc3)nc(=O)[nH]2)ccc1O (library stock concentration (final ~1000-fold dilution): 10 mM),NF-kB SEAP reporter activity,RAW-Dual [1]; agonist: LPS (TLR4) 0.1 ug/mL,1.6
same,NF-kB SEAP reporter activity,RAW-Dual [1]; [3],0.991
same,NF-kB SEAP reporter activity,RAW-Dual [1]; [4],1.22
same,NF-kB SEAP reporter activity,RAW-Dual [1]; [5],1.39
O=C(Nc1cc(C(F)(F)F)ccc1N1CCN(Cc2ccccn2)CC1)c1ccc(-c2ccncc2)o1 (library stock concentration (final ~1000-fold dilution): 10 mM),NF-kB SEAP reporter activity,RAW-Dual [1]; agonist: LPS (TLR4) 0.1 ug/mL,1.25
same,NF-kB SEAP reporter activity,RAW-Dual [1]; [3],0.731
same,NF-kB SEAP reporter activity,RAW-Dual [1]; [4],0.657
same,NF-kB SEAP reporter activity,RAW-Dual [1]; [5],0.818
CC(C)CCN1c2nc(Nc3cc(F)c(O)c(F)c3)ncc2N(C)C(=O)C1C (configuration not stated),NF-kB SEAP reporter activity,RAW-Dual [2]; [6],2.84
same,NF-kB SEAP reporter activity,RAW-Dual [2]; [7],2.55
CCN(CC)CC#CCOC(=O)C(O)(c1ccccc1)C1CCCCC1.Cl (configuration not stated),NF-kB SEAP reporter activity,RAW-Dual [2]; [6],1.75
same,NF-kB SEAP reporter activity,RAW-Dual [2]; [7],1.46
